40 sequences from PMC7862700, “An all-to-all approach to the identification of sequence-specific readers for epigenetic DNA modifications on cytosine” can be followed below.

Chain of ELF4 (Q99607 whole entry): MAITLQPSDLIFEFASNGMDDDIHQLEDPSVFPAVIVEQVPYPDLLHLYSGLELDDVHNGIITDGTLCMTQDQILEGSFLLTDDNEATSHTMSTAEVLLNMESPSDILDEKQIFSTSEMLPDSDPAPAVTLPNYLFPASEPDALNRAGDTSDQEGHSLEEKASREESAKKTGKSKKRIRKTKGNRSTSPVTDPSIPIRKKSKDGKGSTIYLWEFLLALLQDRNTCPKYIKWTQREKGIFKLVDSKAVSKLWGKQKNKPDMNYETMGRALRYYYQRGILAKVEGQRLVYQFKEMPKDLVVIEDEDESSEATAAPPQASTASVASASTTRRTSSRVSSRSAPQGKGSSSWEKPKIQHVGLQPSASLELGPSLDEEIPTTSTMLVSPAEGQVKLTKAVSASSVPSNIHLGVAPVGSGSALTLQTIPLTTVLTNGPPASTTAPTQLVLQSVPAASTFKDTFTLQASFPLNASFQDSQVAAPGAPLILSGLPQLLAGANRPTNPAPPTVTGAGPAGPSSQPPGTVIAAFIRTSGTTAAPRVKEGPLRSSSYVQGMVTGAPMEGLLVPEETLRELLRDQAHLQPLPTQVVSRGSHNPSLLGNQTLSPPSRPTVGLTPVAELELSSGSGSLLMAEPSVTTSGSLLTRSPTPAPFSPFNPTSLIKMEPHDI

The target of one assay is HSF1 (Homo sapiens, UniProt Q00613 1-529). As to the kind of experiment: DAPPL (digital affinity profiling via proximity ligation, sequencing); 10 mM Tris-HCl pH 7.5, 50 mM NaCl, 1 mM DTT, 4% glycerol, room temperature, 30 min; GST-TFs on glutathione beads, 16-mer random dsDNA library, 0.1% formaldehyde crosslink after washing; high values mean tight binding. To be noted: protein: recombinant; tags: N-terminal GST; chain copies: 3; dsDNA, one strand shown. The gist of the method: (§1)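 Human transcription factors carrying a GST fusion were produced in yeast, bound to glutathione beads, tagged with DNA barcodes and pooled together with a tag-only sample. Each pool was held with 200 nmole of a random double-stranded 16-mer DNA library in Tris/NaCl/DTT/glycerol buffer for 30 min at room temperature, then washed, crosslinked in 0.1% formaldehyde, proximity-ligated with BsaI/T4 ligase (1 h, 37 °C), PCR-amplified and sequenced on an Illumina NextSeq500. Binding signal is the read frequency of each hexamer for a given factor divided by its frequency in the tag-only sample.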
Chain of HSF1 (Q00613 whole entry, the tested form may be a part): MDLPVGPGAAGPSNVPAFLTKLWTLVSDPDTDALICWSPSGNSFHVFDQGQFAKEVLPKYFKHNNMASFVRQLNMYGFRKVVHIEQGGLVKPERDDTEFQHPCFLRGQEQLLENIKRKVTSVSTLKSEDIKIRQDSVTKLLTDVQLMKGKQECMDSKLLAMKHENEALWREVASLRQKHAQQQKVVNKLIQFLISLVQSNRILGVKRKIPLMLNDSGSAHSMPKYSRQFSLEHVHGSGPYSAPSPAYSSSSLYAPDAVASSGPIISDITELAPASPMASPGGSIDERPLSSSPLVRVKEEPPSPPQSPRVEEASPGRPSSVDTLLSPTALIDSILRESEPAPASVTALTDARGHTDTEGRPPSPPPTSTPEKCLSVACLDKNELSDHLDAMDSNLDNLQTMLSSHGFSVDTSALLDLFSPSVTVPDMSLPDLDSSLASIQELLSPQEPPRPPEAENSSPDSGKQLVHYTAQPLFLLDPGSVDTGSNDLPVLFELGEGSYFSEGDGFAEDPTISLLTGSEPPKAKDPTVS
For the sequence GATCTT, the binding signal was 1.62 fold enrichment (6-mer frequency, TF over GST control).

Take TCCGAT: the binding signal is 1.42 fold enrichment (6-mer frequency, TF over GST control).

For AACACT, the binding signal is 1.18 fold enrichment (6-mer frequency, TF over GST control).

Take CCGTTT: the binding signal is 1.12 fold enrichment (6-mer frequency, TF over GST control).

Regarding AAACTC, the binding signal is 1.18 fold enrichment (6-mer frequency, TF over GST control).

As to ATGGCC, the binding signal was 1.23 fold enrichment (6-mer frequency, TF over GST control).

Regarding CTGTAT, the binding signal was 1.18 fold enrichment (6-mer frequency, TF over GST control).

Consider TTTGCA, for which the binding signal is 1.26 fold enrichment (6-mer frequency, TF over GST control).

As to CTTGAT, the binding signal is 1.44 fold enrichment (6-mer frequency, TF over GST control).

With AAAACC, the binding signal was 1.09 fold enrichment (6-mer frequency, TF over GST control).

For the sequence GCTACT, the binding signal is 1.07 fold enrichment (6-mer frequency, TF over GST control).

As for TATCTT, the binding signal was 1.48 fold enrichment (6-mer frequency, TF over GST control).

In the case of CAATTC, the binding signal was 1.19 fold enrichment (6-mer frequency, TF over GST control).

In the case of TAACAC, the binding signal is 1.2 fold enrichment (6-mer frequency, TF over GST control).

As for ACGAAA, the binding signal is 1.44 fold enrichment (6-mer frequency, TF over GST control).

In the case of CTGCTC, the binding signal is 1.17 fold enrichment (6-mer frequency, TF over GST control).

Consider TTTTTG, for which the binding signal was 1.24 fold enrichment (6-mer frequency, TF over GST control).

Turning to TCTGAA, the binding signal was 1.23 fold enrichment (6-mer frequency, TF over GST control).

Take TCCGGT: the binding signal was 1.09 fold enrichment (6-mer frequency, TF over GST control).

TCTGCA: the binding signal was 1.26 fold enrichment (6-mer frequency, TF over GST control).

Another assay concerns the target T1, SPIC (Homo sapiens, UniProt Q8N5J4 1-248).
T1 sequence: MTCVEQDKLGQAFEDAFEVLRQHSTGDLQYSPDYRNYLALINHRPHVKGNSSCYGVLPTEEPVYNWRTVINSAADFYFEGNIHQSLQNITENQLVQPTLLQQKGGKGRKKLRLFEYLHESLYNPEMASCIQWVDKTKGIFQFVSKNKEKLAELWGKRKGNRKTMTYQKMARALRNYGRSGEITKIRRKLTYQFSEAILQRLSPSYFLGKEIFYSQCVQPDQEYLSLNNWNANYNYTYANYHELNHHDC
Described as above. To be noted: protein: recombinant; tags: N-terminal GST; dsDNA, one strand shown. In short, it runs like this:
as §1
In the case of TAAGTA, the binding signal is 1.25 fold enrichment (6-mer frequency, TF over GST control).

On to TTGATG, for which the binding signal was 1.59 fold enrichment (6-mer frequency, TF over GST control).

Consider TTTGCT, for which the binding signal was 1.22 fold enrichment (6-mer frequency, TF over GST control).

For CCTGCT, the binding signal was 1.71 fold enrichment (6-mer frequency, TF over GST control).

For TTCGAA, the binding signal was 1.18 fold enrichment (6-mer frequency, TF over GST control).

As to AATCCT, the binding signal was 1.3 fold enrichment (6-mer frequency, TF over GST control).

TCCGCC: the binding signal was 1.69 fold enrichment (6-mer frequency, TF over GST control).

As to ATAACT, the binding signal is 1.28 fold enrichment (6-mer frequency, TF over GST control).

As for GGCTCA, the binding signal was 1.28 fold enrichment (6-mer frequency, TF over GST control).

In the case of AACTAG, the binding signal is 1.2 fold enrichment (6-mer frequency, TF over GST control).

In the case of ACGTTC, the binding signal is 1.21 fold enrichment (6-mer frequency, TF over GST control).

With GCACTT, the binding signal was 1.63 fold enrichment (6-mer frequency, TF over GST control).

With CTTGCG, the binding signal is 1.3 fold enrichment (6-mer frequency, TF over GST control).

As to TTCATG, the binding signal was 1.35 fold enrichment (6-mer frequency, TF over GST control).

Regarding CCTGGA, the binding signal was 1.42 fold enrichment (6-mer frequency, TF over GST control).

Take CTACTT: the binding signal is 1.89 fold enrichment (6-mer frequency, TF over GST control).

CGTTTC: the binding signal was 1.77 fold enrichment (6-mer frequency, TF over GST control).

Consider TTGGCA, for which the binding signal was 1.17 fold enrichment (6-mer frequency, TF over GST control).

Take GCCTCG: the binding signal was 1.07 fold enrichment (6-mer frequency, TF over GST control).

In the case of CGCTTC, the binding signal was 1.77 fold enrichment (6-mer frequency, TF over GST control).

On to GATCTT, for which the binding signal is 1.42 fold enrichment (6-mer frequency, TF over GST control).

As for TCCGAT, the binding signal is 1.25 fold enrichment (6-mer frequency, TF over GST control).

Regarding AACACT, the binding signal was 1.52 fold enrichment (6-mer frequency, TF over GST control).

As to CCGTTT, the binding signal was 1.44 fold enrichment (6-mer frequency, TF over GST control).

As to AAACTC, the binding signal was 1.26 fold enrichment (6-mer frequency, TF over GST control).

As for ATGGCC, the binding signal is 1.52 fold enrichment (6-mer frequency, TF over GST control).

For CTGTAT, the binding signal is 1.51 fold enrichment (6-mer frequency, TF over GST control).

As to TTTGCA, the binding signal was 1.23 fold enrichment (6-mer frequency, TF over GST control).

CTTGAT: the binding signal was 1.41 fold enrichment (6-mer frequency, TF over GST control).

Turning to AAAACC, the binding signal was 1.15 fold enrichment (6-mer frequency, TF over GST control).

With GCTACT, the binding signal is 1.3 fold enrichment (6-mer frequency, TF over GST control).

Take TATCTT: the binding signal is 1.27 fold enrichment (6-mer frequency, TF over GST control).

Regarding CAATTC, the binding signal was 1.16 fold enrichment (6-mer frequency, TF over GST control).

For the sequence TAACAC, the binding signal is 1.39 fold enrichment (6-mer frequency, TF over GST control).

Regarding ACGAAA, the binding signal was 1.02 fold enrichment (6-mer frequency, TF over GST control).

Regarding CTGCTC, the binding signal was 1.39 fold enrichment (6-mer frequency, TF over GST control).

Regarding TTTTTG, the binding signal was 1.39 fold enrichment (6-mer frequency, TF over GST control).

Turning to TCTGAA, the binding signal is 1.2 fold enrichment (6-mer frequency, TF over GST control).

In the case of TCCGGT, the binding signal was 3.59 fold enrichment (6-mer frequency, TF over GST control).

Take TCTGCA: the binding signal was 1.36 fold enrichment (6-mer frequency, TF over GST control).

Another assay deals with ELF4 (Homo sapiens, UniProt Q99607 1-663). The description is as above. To be noted: protein: recombinant; tags: N-terminal GST; dsDNA, one strand shown. The gist of the method:
as §1
Turning to TAAGTA, the binding signal is 1.24 fold enrichment (6-mer frequency, TF over GST control).

Regarding TTGATG, the binding signal was 1.63 fold enrichment (6-mer frequency, TF over GST control).

Consider TTTGCT, for which the binding signal is 1.27 fold enrichment (6-mer frequency, TF over GST control).

Take CCTGCT: the binding signal is 1.69 fold enrichment (6-mer frequency, TF over GST control).

As for TTCGAA, the binding signal was 1.26 fold enrichment (6-mer frequency, TF over GST control).

For AATCCT, the binding signal was 1.27 fold enrichment (6-mer frequency, TF over GST control).

Consider TCCGCC, for which the binding signal is 1.55 fold enrichment (6-mer frequency, TF over GST control).

On to ATAACT, for which the binding signal is 1.25 fold enrichment (6-mer frequency, TF over GST control).

For the sequence GGCTCA, the binding signal is 1.3 fold enrichment (6-mer frequency, TF over GST control).

With AACTAG, the binding signal is 1.19 fold enrichment (6-mer frequency, TF over GST control).

As for ACGTTC, the binding signal is 1.42 fold enrichment (6-mer frequency, TF over GST control).

Take GCACTT: the binding signal is 1.77 fold enrichment (6-mer frequency, TF over GST control).

As to CTTGCG, the binding signal was 1.27 fold enrichment (6-mer frequency, TF over GST control).

Turning to TTCATG, the binding signal is 1.33 fold enrichment (6-mer frequency, TF over GST control).

On to CCTGGA, for which the binding signal is 1.47 fold enrichment (6-mer frequency, TF over GST control).

Regarding CTACTT, the binding signal was 1.82 fold enrichment (6-mer frequency, TF over GST control).

Take CGTTTC: the binding signal is 1.8 fold enrichment (6-mer frequency, TF over GST control).

TTGGCA: the binding signal is 1.16 fold enrichment (6-mer frequency, TF over GST control).

For GCCTCG, the binding signal was 1.38 fold enrichment (6-mer frequency, TF over GST control).

Take CGCTTC: the binding signal was 2.02 fold enrichment (6-mer frequency, TF over GST control).

GATCTT: the binding signal was 1.26 fold enrichment (6-mer frequency, TF over GST control).

Take TCCGAT: the binding signal was 1.22 fold enrichment (6-mer frequency, TF over GST control).

Take AACACT: the binding signal is 1.3 fold enrichment (6-mer frequency, TF over GST control).

With CCGTTT, the binding signal was 1.36 fold enrichment (6-mer frequency, TF over GST control).

Take AAACTC: the binding signal was 1.22 fold enrichment (6-mer frequency, TF over GST control).

In the case of ATGGCC, the binding signal is 1.44 fold enrichment (6-mer frequency, TF over GST control).

For CTGTAT, the binding signal was 1.22 fold enrichment (6-mer frequency, TF over GST control).

As for TTTGCA, the binding signal is 1.29 fold enrichment (6-mer frequency, TF over GST control).

Take CTTGAT: the binding signal was 1.43 fold enrichment (6-mer frequency, TF over GST control).

As for AAAACC, the binding signal is 1.19 fold enrichment (6-mer frequency, TF over GST control).

Regarding GCTACT, the binding signal was 1.28 fold enrichment (6-mer frequency, TF over GST control).

TATCTT: the binding signal was 1.24 fold enrichment (6-mer frequency, TF over GST control).

CAATTC: the binding signal is 1.31 fold enrichment (6-mer frequency, TF over GST control).

Turning to TAACAC, the binding signal was 1.26 fold enrichment (6-mer frequency, TF over GST control).

Consider ACGAAA, for which the binding signal is 1.16 fold enrichment (6-mer frequency, TF over GST control).

Turning to CTGCTC, the binding signal was 1.29 fold enrichment (6-mer frequency, TF over GST control).

With TTTTTG, the binding signal is 1.45 fold enrichment (6-mer frequency, TF over GST control).

Take TCTGAA: the binding signal is 1.2 fold enrichment (6-mer frequency, TF over GST control).

Turning to TCCGGT, the binding signal is 3.32 fold enrichment (6-mer frequency, TF over GST control).

In the case of TCTGCA, the binding signal was 1.42 fold enrichment (6-mer frequency, TF over GST control).
